Experimental data from PubChem BioAssay (NCI).
Compounds without any hit were thinned out: in the full panel of roughly 79,000, 15% have a hit. Unmarked numbers belong to inactive results. Cut-off read from the data, not from the text of the source: active = growth inhibition above about 70%; inactive = the rest. Where a SMILES comes first, the peptide text is derived from it. [ ]: non-standard residue; d: D form. The star is where a group is joined. ξ: configuration not given here. Boc = CC(C)(C)OC(=O)*; ξV = CC(C)C(N)C(=O)O; OBn = c1ccc(CO*)cc1

Test: NCI Yeast Anticancer Drug Screen. Data for the rad50 strain (AID 155);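 note: 0% = growth of vehicle-only cultures of the same strain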
Conditions: S. cerevisiae rad50 strain growth inhibition; at 50.0 µM; hits give high values
In short: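 Genetically altered yeast (DNA repair pathway); compound treatment; growth inhibition vs vehicle ctrl.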

Point of comparison: `Nc1ncnc2c1ccn2C1OC2COP(=O)(O)OC2C1O` (configuration not stated), growth inhibition -12.6%. Against it:
- O=c1[nH]cc(SSc2c[nH]c(=O)[nH]c2=O)c(=O)[nH]1 — higher, 13.4%
- O=C1CN(c2cccc(Cl)c2)C(=O)CN1CCN1CC(=O)N(c2cccc(Cl)c2)CC1=O — lower, -35.2%
- COc1cc(OC)cc(N(C)Cc2cnc3nc(N)nc(N)c3c2C)c1 — higher, 0.75%
- Cc1ccc(S(=O)(=O)NNCCC#N)cc1 — higher, -5%
- C1#CCSCC#CCSC1 — higher, 14.2%
- Clc1ccc(/C=C/c2nc3ccccc3s2)cc1Cl — lower, -13.8%
- Cc1c(NC=O)c(=O)n(-c2ccccc2)n1C — higher, -10.8%
- CC(/C=C/C=C/C=C/C=C/C=C/C(O)=C1/C(=O)C(CCC(=O)O)N(C)C1=O)=C\C(C)C(OC1CC(O)C(O)C(C)O1)C(C)C (configuration not stated) — higher, -11.6%
- COc1cccc(-c2nnc(-c3cccc(OC)c3)o2)c1 — higher, 25.4%
- COc1ccc2c(C#N)cc3c4ccccc4ncc3c2c1 — higher, 16.6%
- CC(=O)CC(=O)NCc1ccccc1 — higher, 10.7%
- CC(O)c1ccccc1Br (configuration not stated) — higher, -9.65%
- O=C(NC(Cc1ccccc1)C(=O)O)c1ccccc1 (configuration not stated) — higher, 4%
- CC(C)C(NC(=O)OC(C)(C)C)C(=O)NCC(=O)OCc1ccccc1 (configuration not stated) (Boc-[ξV]-Gly-OBn) — lower, -37.9%
- CCN(CC)C(=O)C1C(C=C(C)C)C1(C)C (configuration not stated) — higher, 6.95%
- CCC/C(=C(\C)c1ccccc1)c1ccccc1 — higher, 46.1%
